HT1080-NT tox – kills 2HG-producing HT-1080-NT fibrosarcoma cells; HT-1080-NT fibrosarcoma viability, CellTiter-Glo ATP luminescence, 48 h; Potency, µM (top dose mostly 46.1 µM), for the others: top-dose activity, negative = less viability, hits mostly cytotoxic; 1.6% of 360,000 active; AID 686970;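 further: NT is the 2HG producing partner of a matched IDH1 knockdown line; 0% = DMSO-treated cells and -100% = media-only wells without cells; nearly all actives have a fitted effect of over 55% in size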
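Viability by CellTiter-Glo luminescence after 48 h compound exposure at 37C of HT-1080-NT cells (750/well, RPMI, 5% FBS). % activity scaled between DMSO wells and medium-only wells, then curve-fitted and categorized by curve class.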
KB-3-1 cytotox – KB-3-1 parental cell cytotoxicity; 1.4% of 400,000 active; AID 1347075; Potency, µM (highest dose often 46.1 µM), actives largely listed as cytotoxic; KB-3-1 viability, CellTiter-Glo ATP luminescence, 72 h; further: on the % scale 0 is the no-effect control and ±100 the full control effect; nearly all actives have a fitted effect of over 60% in size
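KB-3-1 parental drug-naive adenocarcinoma cells in DMEM/10% FBS, incubated 72 h at 37 C with pin-transferred compounds across a concentration series. Viability by CellTiter-Glo luminescence; concentration-response curves fitted after normalization.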
SW480 rereplic – induces DNA re-replication in SW480 colon adenocarcinoma cells; 1.8% of 340,000 active; AID 624297; SW480 DNA re-replication, Hoechst DNA content imaging, 48 h; Potency, µM (top dose mostly 46.1 µM), for inactives: at the top dose re-replication activation, most hits filed as activators; further: % of control where 0% means no effect; nearly all actives have a fitted effect of over 55% in size
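Quantitative HTS format with DMSO vehicle controls; 48 hr drug incubation at 37 C, then 40 min Hoechst staining and scanning imager measurement at 405 nm excitation.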
HT1080 IDH1KD tx – toxicity to HT-1080 IDH1 knockdown cells (counter line). Potency, µM (series often up to 46.1 µM), for the others: at the highest dose activity, negative = toxicity, actives largely listed as cytotoxic. HT-1080 IDH1 knockdown viability, ATP luminescence, 48 h. 2% of 360,000 active. AID 686971;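 further: 0% = DMSO wells and -100% = cell-free medium wells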
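Viability of IDH1-knockdown HT-1080 fibrosarcoma cells was assessed by CellTiter-Glo after 48 h at 37 °C with titrated compound; concentration-effect curves were classified by fit quality and response size.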
MCF10A rereplic – inducers of DNA re-replication in MCF 10A breast cells | MCF 10A DNA re-replication, Hoechst nuclear intensity, 48 h | Potency, µM (series often up to 46.1 µM), for inactives: at the highest dose activity, positive = re-replication, hits mostly activators | 2.9% of 350,000 active | AID 624296; further: % of control where 0% means no effect; nearly all actives have a fitted effect of over 50% in size
KB-V1 MDR tox – KB-V1 MDR subline cytotoxicity. KB-V1 MDR cells viability, CellTiter-Glo, 72 h. Potency, µM (doses to about 46.1 µM), actives largely listed as cytotoxic. 3.4% of 400,000 active. AID 1347076; further: on the % scale 0 is the no-effect control and ±100 the full control effect; nearly all actives have a fitted effect of over 60% in size
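Drug-selected KB-V1 cells, grown in DMEM lacking phenol red with 10% FBS, receive compound titrations; after three days at 37 degrees C, surviving cell ATP is quantified by CellTiter-Glo luminescence and responses normalized and curve-fitted.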
Starred values were filed as active, the others as inactive; i = inactive; ? = inconclusive; . = no result shown; [ ] = another dose, or the depositor's remark. Sampled rows, rich in hits. Any-hit rate of the full collection: about 8%. The call rests on the fitted dose curve; in most records, active means well fitted curve in the direction sought with a large enough effect; inconclusive means small, poorly fitted or top-dose-only effect, or another doubt; inactive means no such curve, though single readings can be large; an effect the other way counts as inactive or inconclusive. Potency means the concentration at half of the fitted maximal effect.

SMILES | HT1080-NT tox | KB-3-1 cytotox | SW480 rereplic | HT1080 IDH1KD tx | MCF10A rereplic | KB-V1 MDR tox
CC(C)CN(CC(C)C)S(=O)(=O)c1ccc(C(=O)Nc2sc3c(c2C(N)=O)CCN(C(C)C)C3)cc1 | . | i | . | . | . | ?
O=C(CNc1cc(S(=O)(=O)N2CCCC2)ccc1OCC(F)(F)F)Nc1cccc(C(F)(F)F)c1 | -13% | 21µM* | . | -24% | 8% | 9.2µM*
CCOC(=O)N1CCc2cc(OC)c(OC)c3c2c1cc1cc(OC)c(OC)cc13 | ? | 4.1µM* | 18µM* | 16µM* | 15µM* | 2.3µM*
COc1cccc(NC(=O)Cn2c(=O)n(-c3ccccc3)c(=O)c3ccc(C(=O)NCc4ccc5c(c4)OCO5)cc32)c1 | . | i | . | . | . | i
Cc1cc(N2C(=O)C(O)=C(C(=O)c3ccco3)C2c2ccc(Cl)cc2)no1 (centres undefined) | 0% | i | -2% | -1% | 0% | i
CC(C)(C)C(=O)NC(=S)NNC(=O)c1ccncc1 | -21% | i | ? | -26% | 4% | i
CN(Cc1ccccc1)c1ccc(C=O)cc1 | . | i | . | . | . | i
COCCn1c(SCC(=O)c2[nH]c(C)c(C(C)=O)c2C)nc2ccccc21 | 6% | i | -10% | 8% | -17% | 16µM*
CCOc1nc(-c2ccc(C)cc2)ccc1-c1noc(-c2ccccc2F)n1 | . | i | . | . | . | i
O=C(c1cccs1)N1CCN(c2cccc(Cl)c2)CC1 | 1% | i | -11% | 0% | -1% | i
CCOc1ccc(C(=O)CC(=O)C(=O)NCCc2ccc(OC)c(OC)c2)cc1 | -4% | i | ? | -7% | 14% | 7.3µM*
CCOC(=O)CC(=O)CSc1nc(CC)c(C)cc1C#N | 12% | i | 23µM* | 7% | 0% | i
O=C(COC(=O)c1ccccc1Oc1ccccc1)Nc1ccc(Br)cc1 | 13% | . | . | 13% | . | .
CCCCOc1ccc(C(=O)Nc2ccc(N3CCN(C(C)=O)CC3)cc2)cc1 | 13% | i | -9% | 11% | 1% | 2.6µM*
CN(c1ccc(C(=O)N2CCN(Cc3ccc4c(c3)OCO4)CC2)cc1)S(=O)(=O)c1ccccc1 | -9% | i | 4% | -4% | 24% | i
CC1Cc2ccccc2N1C(=S)Nc1ccc(S(N)(=O)=O)cc1 (centres undefined) | -3% | ? | -1% | -2% | 8% | 18µM*
CCOC(=O)COc1ccc(CC)cc1C(=O)c1ccn2nc(-c3ccc(Cl)cc3)cc2n1 | . | i | . | . | . | ?
CC(NC(=O)CN(c1cccc(C(F)(F)F)c1)S(=O)(=O)c1ccc(Cl)c([N+](=O)[O-])c1)c1ccccc1 (centres undefined) | 23µM* | ? | ? | 18µM* | ? | ?
Oc1ccccc1-c1nc(NCc2ccco2)c2ccccc2n1 | -25% | i | 11% | -26% | ? | i
COc1ccccc1C1c2ccc3ccccc3c2Oc2ncn(CCN(C)C)c(=N)c21 (centres undefined) | 10µM* | ? | ? | 8.2µM* | 9.2µM* | ?
Clc1ccc(N2N=C(c3cccs3)CC2c2ccco2)cc1 (centres undefined) | 1% | i | ? | -8% | 4.6µM* | i
COc1ccccc1N1CCN(c2ncnc3c2cnn3-c2cc(Cl)ccc2C)CC1 | . | i | . | . | . | ?
Cc1ccc(-c2cn3c(n2)sc2cc(C(=O)NCCC4=CCCCC4)ccc23)c(C)c1 | . | i | . | . | . | i
c1ccc(C2=NN(c3ccccc3)C(c3ccco3)C2)cc1 (centres undefined) | 8% | ? | ? | 10% | ? | ?
COc1ccc(OC)c(/C=C/c2c3ccccc3cc[n+]2C)c1 | . | ? | . | . | . | i
SMILES | HT1080-NT tox | KB-3-1 cytotox | SW480 rereplic | HT1080 IDH1KD tx | MCF10A rereplic | KB-V1 MDR tox
COc1ccc(NC(=O)C2CCN(C3=NS(=O)(=O)C(c4ccc(C)c(C)c4)=C3C)CC2)cc1OC | . | i | . | . | . | i
O=C(NCc1ccccc1Cl)c1ccccc1CCc1ccccc1 | -9% | i | -4% | -10% | 3% | i
COc1ccc(-n2cc3ccc([N+](=O)[O-])cc3n2)cc1 | -9% | 5.8µM* | 13% | -11% | ? | ?
O=C(CSc1nnnn1-c1ccc(Cl)cc1)Nc1cccnc1Cl | 4% | i | -4% | 21% | 4% | 16µM*
O=C(NCc1ccc(F)cc1)c1ccc(CS(=O)(=O)c2ccc(Br)cc2)o1 | -6% | i | -12% | -21% | ? | 13µM*
O=C(c1ccco1)N(CCC(c1ccccc1)c1ccco1)Cc1ccco1 (centres undefined) | 5% | i | 3% | 9% | ? | 13µM*
COc1ccc(-c2nc(CSCC(=O)NCCc3ccc(C)cc3)c(C)o2)cc1OC | . | i | . | . | . | i
COc1cccc(-c2cnc3c(NC=O)cc(-c4cccc(C(=O)N(C)C)c4)cn23)c1 | -21% | i | . | ? | . | 23µM*
COc1ccc(N2CC(C(=O)N/N=C/c3ccc(C)cc3)CC2=O)cc1 (centres undefined) | 3.3µM* | 1.8µM* | 5.2µM* | 2.3µM* | 2.3µM* | 1.5µM*
Cc1ccc(NS(=O)(=O)c2cc3c(cc2N(C)C)CCC(=O)N3)cc1C | . | i | . | . | . | i
O=C(Nc1ccccc1C(=O)N1CCOCC1)c1cccc(S(=O)(=O)N2CCCC2)c1 | 0% | i | 1% | 0% | 0% | 9.2µM*
CCOC(=O)C1(N(CC)CC)Sc2cc(C)ccc2NC1=O (centres undefined) | ? | ? | ? | ? | ? | 10µM*
O=C(Nc1ccc(Br)cc1)c1cccc(S(=O)(=O)N2CCc3ccccc32)c1 | . | ? | . | . | . | i
O=C(Nc1ccc2c(c1)OCCO2)c1cccc(S(=O)(=O)N2CCOCC2)c1 | 8% | i | 6% | 0% | 4% | 21µM*
COCCN1CCC(CNCc2cn(-c3cc(C)ccc3C)nc2-c2ccccc2)C1 (centres undefined) | 26µM* | i | 12% | ? | ? | i
CC(C)c1cc(-c2nc(-c3ccc(Cl)cc3)no2)n[nH]1 | . | i | . | . | . | i
CCN(Cc1ccccc1)C(=O)Cn1c(=O)n(-c2cccc(C)c2)c(=O)c2c1c1cc(OC)ccc1n2C | . | i | . | . | . | i
COc1cc2nc(N3CCCN(C)CC3)nc(NC3CCCCC3)c2cc1OC | 18µM* | . | . | ? | . | .
CCOc1ccc(C(=O)OCC(=O)N2CCOCC2)cc1OCC | -1% | i | -29% | 1% | -4% | i
CCc1ccc(S(=O)(=O)Nc2cc3c(cc2C)n(C)c(=O)n3C)cc1 | 16µM* | 5.2µM* | -7% | 15µM* | ? | i
